Values joined by “and” are separate entries in the source; they are usually repeats but may differ in a detail not shown here. Identical values can stand only once. Among all 77,000 compounds or so, about 4,600 (6%) were called active. Inconclusive results (about 1%) are left out.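 Rule for the calls: active = mean inhibition above about 93%, with at least 55% of replicates each passing it (limit read from the data, passing the limit was not always enough); inconclusive = only one of those two conditions holds; inactive = neither condition holds.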 Many of the other results were omitted from the sample, so actives are more common in it than they were. A structure can be active in one record and inactive in another.
Assay: growth inhibition of T. cruzi in host fibroblasts – cell-based, beta-gal Tulahuen parasites, NIH3T3 host, luminescence, primary screen (AID 624255)
Settings: T. cruzi beta-gal in NIH3T3, GalScreen luminescence, 90 h; at 8.34 µM; stronger effect = higher value

Row | SMILES | inhibition
1 | O=C(C[C@@H]1C[C@H]2c3cc(NS(=O)(=O)c4ccc(F)cc4)ccc3O[C@H]2[C@H](CO)O1)NC1CCCC1 | -34% (inactive)
2 | O=S(=O)(c1ccccc1)N1CCCCN2[C@@H](CO)[C@H](c3ccc(C#Cc4cccnc4)cc3)[C@@H]2C1 | 90.8% (inactive)
3 | C[C@@H]1CN([C@@H](C)CO)C(=O)c2cccc(NC(=O)c3cnccn3)c2O[C@H]1CN(C)Cc1ccc(-c2ccccc2)cc1 | 98.7% (inactive)
4 | C[C@@H](NC(=O)C[C@H]1C[C@H]2c3cc(NC(=O)C4CCOCC4)ccc3O[C@H]2[C@@H](CO)O1)c1ccccc1 | -16.2% (inactive)
5 | COc1ccc(-c2ccc3c(c2)[C@@H]2[C@@H](CCN2C(=O)c2cccc(F)c2)[C@H](CO)N3)cc1 | 29.7% (inactive)
6 | C[C@H]1CN([C@@H](C)CO)C(=O)c2c(c3ccccc3n2C)-c2ccccc2CO[C@H]1CN(C)S(=O)(=O)c1ccc(C#N)cc1 | 29.4% (inactive)
7 | COc1ccc(-c2cnc3c(c2)C(=O)N([C@H](C)CO)C[C@H](C)[C@H](CN(C)S(=O)(=O)c2ccccc2)O3)cc1 | 37.7% (inactive)
8 | COc1ccccc1-c1ccc2c(c1)O[C@@H](CN(C)C)[C@H](C)CN([C@H](C)CO)S2(=O)=O | 102% (active)
9 | CC(=O)N1[C@H](CNC(=O)C2CC2)[C@@H](c2ccc(-c3cccc(F)c3)cc2)[C@@H]1CO | 98.8% (active)
10 | COc1ccccc1C#Cc1cnc2c(c1)C(=O)N([C@@H](C)CO)C[C@@H](C)[C@H](CN(C)C(=O)CN(C)C)O2 | 36.2% (inactive)
11 | COc1ccccc1C#Cc1cnc2c(c1)C(=O)N([C@@H](C)CO)C[C@H](C)[C@@H](CN(C)C(=O)CC1CC1)O2 | 92.8% (inactive)
12 | O=S(=O)(c1ccccc1)N1CC[C@@H]2[C@H]1c1cc(C#Cc3cccc(F)c3)ccc1N[C@@H]2CO | 102% (active)
13 | Cc1noc(C)c1NC(=O)Nc1ccc2c(c1)C(=O)N([C@H](C)CO)C[C@@H](C)[C@H](CN(C)C(=O)Nc1cccc3ccccc13)OCCCC[C@@H](C)O2 | 80.3% (inactive)
14 | CCC(=O)N(C)C[C@H]1Oc2cc(C#CCC(C)C)ccc2S(=O)(=O)N([C@H](C)CO)C[C@H]1C | 41.2% (inactive)
15 | CC(C)C#Cc1ccc2c(c1)O[C@@H](CN(C)Cc1ccncc1)[C@@H](C)CN([C@@H](C)CO)S2(=O)=O | 122% (active)
16 | N#Cc1cccc(-c2ccc([C@H]3[C@H](CO)N4CCCCN(C(=O)Nc5cccc(F)c5)C[C@@H]34)cc2)c1 | 105% (active)
17 | OC[C@@H]1[C@H](c2ccc(C3=CCCC3)cc2)[C@H]2CN(Cc3ccncc3)CCCCN12 | 75.8% (inactive)
18 | CN(C)CCCNC(=O)C[C@H]1CC[C@H]2[C@@H](COC[C@H](O)CN2C(=O)c2ccncc2)O1 | -84.6% (inactive)
19 | CCCC#Cc1cnc2c(c1)C(=O)N([C@H](C)CO)C[C@H](C)[C@H](CN(C)C(=O)c1cnccn1)O2 | -48.3% (inactive)
20 | C[C@@H]1CN([C@@H](C)CO)C(=O)c2cccc(NC(=O)c3cnccn3)c2O[C@H]1CN(C)Cc1ccc(C(=O)O)cc1 | -4.45% (inactive)
21 | CCCNC(=O)c1cc2c(c(-c3cccc(-c4ccc(F)cc4)c3)n1)[C@@H](CCO)N([S@](=O)C(C)(C)C)C2 | 87.5% (inactive)
22 | CS(=O)(=O)N1[C@H](C#N)[C@H](c2ccc(C#CC3CCCC3)cc2)[C@H]1CO | 91.5% (inactive)

Row | SMILES | inhibition
23 | O=C(C1CC1)N1CCCCN2[C@H](C1)[C@@H](c1ccc(-c3cccc(F)c3)cc1)[C@@H]2CO | 32.6% (inactive)
24 | C/C=C/c1ccc([C@H]2[C@@H](CNC(=O)NC(C)C)N(C(=O)C3CCC3)[C@H]2CO)cc1 | 7.28% (inactive)
25 | O=S(=O)(c1ccc(F)cc1)N1CCCCN2[C@H](C1)[C@H](c1ccc(C3=CCCCC3)cc1)[C@@H]2CO | 99.1% (active)
26 | C[C@H](CO)N1C[C@H](C)[C@H](CN(C)C)Oc2cc(C#CC3CC3)ccc2S1(=O)=O | -175% (inactive)
27 | C[C@@H]1CCCCO[C@@H](CN(C)CC2CC2)[C@H](C)CN([C@H](C)CO)C(=O)c2cc(NC(=O)C3CCCCC3)ccc2O1 | 102% (active)
28 | CCCC(=O)Nc1ccc2c(c1)C(=O)N(C)[C@H]1CC[C@@H](CC(=O)NCc3ccccc3)O[C@@H]1CO2 | -21.7% (inactive)
29 | C[C@H]1CCCCO[C@H](CN(C)S(=O)(=O)c2ccc(Cl)cc2)[C@@H](C)CN([C@@H](C)CO)C(=O)c2cc(NC(=O)Nc3ccc4c(c3)OCO4)ccc2O1 | 105% (active)
30 | C[C@@H]1CN([C@H](C)CO)S(=O)(=O)c2ccc(C#CCN(C)C)cc2O[C@H]1CN(C)C(=O)CC1CC1 | 92.5% (inactive)
31 | C[C@H](CO)N1C[C@H](C)[C@H](CN(C)Cc2cccnc2)Oc2cc(C#CC3CCCC3)ccc2S1(=O)=O | 97.8% (active)
32 | C[C@@H]1CN([C@H](C)CO)C(=O)c2cccc(NC(=O)c3cnccn3)c2O[C@@H]1CN(C)Cc1ccc(C(=O)Nc2ccccc2N)cc1 | 109% (active)
33 | CC(=O)N(C)C[C@H]1Oc2cc(C#CC3CC3)ccc2S(=O)(=O)N([C@H](C)CO)C[C@@H]1C | 21.1% (inactive)
34 | CO[C@@H]1CN(C)C(=O)c2cc(NC(=O)c3cccc(F)c3)ccc2OC[C@H](C)N(C)C[C@@H]1C | 13.5% (inactive)
35 | C[C@@H]1CN([C@@H](C)CO)C(=O)c2cc(C#CC3CCCCC3)cnc2O[C@H]1CN(C)S(=O)(=O)c1ccccc1 | 104% (active)
36 | C[C@@H]1CN([C@@H](C)CO)C(=O)c2cc(NC(=O)Nc3cccc4ccccc34)ccc2O[C@@H]1CN(C)Cc1ccc(-c2ccccc2)cc1 | 84.4% (inactive)
37 | O=C(NCc1ccccc1Cl)[C@H]1[C@H](CO)[C@H]2Cn3c(cccc3=O)[C@H]2N1C(=O)C1CCC1 | 19.3% (inactive)
38 | C[C@@H]1CN([C@H](C)CO)S(=O)(=O)c2ccc(C3=CCCC3)cc2O[C@@H]1CN(C)C(=O)C1CCC1 | 52.9% (inactive)
39 | COc1cccc(S(=O)(=O)N[C@H]2CC[C@@H](CCN)O[C@H]2CO)c1 | 59% (inactive)
40 | C[C@@H]1CN([C@H](C)CO)S(=O)(=O)c2ccc(C#CC3CC3)cc2O[C@H]1CN(C)Cc1ccccc1F | 81.5% (inactive)
41 | Cc1ccc(S(=O)(=O)N(C)C[C@@H]2Oc3ncc(-c4cc5ccccc5o4)cc3C(=O)N([C@H](C)CO)C[C@@H]2C)cc1 | 117% (active)
42 | C[C@H](O)C#Cc1ccc([C@@H]2[C@@H](CO)N3CCCCN(C(=O)c4ccncc4)C[C@@H]23)cc1 | 15.2% (inactive)
43 | CN1[C@@H]2CN(C(=O)c3ccc(F)cc3)c3ccccc3[C@@H]2[C@@H]1CO | -2.39% (inactive)
44 | O=C(C[C@@H]1C[C@H]2c3cc(NC(=O)C4CCC4)ccc3O[C@H]2[C@@H](CO)O1)NCc1ccc2c(c1)OCO2 | 106% (active)

Row | SMILES | inhibition
45 | C[C@@H]1CN([C@H](C)CO)S(=O)(=O)c2ccc(-c3ccccc3)cc2O[C@H]1CN(C)C(=O)C1CCC1 | 55% (inactive)
46 | C[C@@H]1CN([C@H](C)CO)S(=O)(=O)c2ccc(C#C[C@@H](C)O)cc2O[C@@H]1CN(C)Cc1ccc(-c2ccccc2)cc1 | 73.7% (inactive) and 125% (active)
47 | CC(C)NC(=O)Nc1ccc2c(c1)C(=O)N([C@@H](C)CO)C[C@@H](C)[C@@H](CN(C)C(=O)Nc1ccc(C(F)(F)F)cc1)OCCCC[C@H](C)O2 | 45.6% (inactive)
48 | COCC#Cc1ccc2c(c1)O[C@@H](CN(C)Cc1cccnc1)[C@@H](C)CN([C@H](C)CO)S2(=O)=O | 70% (inactive)
49 | C[C@@H]1CN([C@@H](C)CO)C(=O)c2cc(-c3ccc(C#N)cc3)cnc2O[C@H]1CN(C)C(=O)CN(C)C | 30.7% (inactive)
50 | O=C(C[C@@H]1CC[C@@H](NC(=O)CC2CC2)[C@H](CO)O1)NCc1ccc(-c2ccccc2)cc1 | 36.4% (inactive)
51 | CN1c2ccc(Br)cc2[C@H]2[C@H](CCN2S(=O)(=O)c2ccccc2)[C@@H]1CO | 95.5% (inactive)
52 | C[C@@H]1CN([C@H](C)CO)S(=O)(=O)c2ccc(C#CCN(C)C)cc2O[C@@H]1CN(C)C | -35.4% (inactive)
53 | Cc1ccccc1-c1ccc([C@@H]2[C@H](CO)N3CCCCN(S(=O)(=O)c4ccc(F)cc4)C[C@@H]23)cc1 | 112% (active)
54 | C[C@@H]1CCCCO[C@@H](CN(C)S(C)(=O)=O)[C@H](C)CN([C@@H](C)CO)C(=O)c2cc(NS(=O)(=O)c3ccc(F)cc3)ccc2O1 | -87.8% (inactive)
55 | C[C@@H]1CN([C@@H](C)CO)C(=O)c2cc(NC(=O)C3CCCCC3)ccc2O[C@@H](C)CCCCO[C@H]1CN(C)C(=O)CCC(F)(F)F | 29.9% (inactive)
56 | N#C[C@H]1[C@H](c2ccc(C#Cc3ccc(F)cc3)cc2)[C@@H](CO)N1C(=O)C1CCCC1 | 92.9% (inactive)
57 | CNC(=O)C[C@H]1CC[C@H]2[C@@H](COc3ccc(NC(=O)c4cccc(OC)c4)cc3C(=O)N2C)O1 | 3.49% (inactive)
58 | CC(C)NC(=O)N1CCCCN2[C@@H](CO)[C@@H](c3ccc(C#C[C@@H](C)O)cc3)[C@@H]2C1 | 75.5% (inactive)
59 | Cc1ccccc1S(=O)(=O)N[C@H]1CC[C@@H](CCn2cc(Cc3ccccc3)nn2)O[C@H]1CO | -21.8% (inactive)
60 | C[C@@H]1CN([C@@H](C)CO)C(=O)c2cc(NC(=O)CCCN(C)C)ccc2O[C@@H](C)CCCCO[C@@H]1CN(C)S(=O)(=O)c1ccc(Cl)cc1 | 25.4% (inactive)
61 | C[C@H]1CN([C@@H](C)CO)C(=O)c2cc(NC(=O)Nc3ccc4c(c3)OCO4)ccc2O[C@@H]1CN(C)Cc1ccc(Oc2ccccc2)cc1 | 119% (active)
62 | Cc1ccc(S(=O)(=O)Nc2ccc3c(c2)CC(=O)N([C@H](C)CO)C[C@@H](C)[C@H](CN(C)S(=O)(=O)c2c(C)noc2C)O3)cc1 | -10.8% (inactive)
63 | CC(C)CC#Cc1ccc2c(c1)O[C@@H](CN(C)C(=O)c1ccccc1F)[C@H](C)CN([C@H](C)CO)S2(=O)=O | 54% (inactive)
64 | O=C(C[C@H]1C[C@H]2c3cc(NC(=O)CC4CC4)ccc3O[C@H]2[C@H](CO)O1)NCc1cc(F)ccc1F | -48.8% (inactive)
65 | COc1ccc(CN(C)C[C@@H]2Oc3ccc(NS(=O)(=O)c4ccc(OC)cc4)cc3C(=O)N([C@H](C)CO)C[C@H]2C)cc1 | 0.955% (inactive)
66 | C[C@@H]1CN([C@H](C)CO)C(=O)c2cc(NC(=O)Nc3cccc4ccccc34)ccc2O[C@@H](C)CCCCO[C@H]1CN(C)S(=O)(=O)c1cccs1 | 23.5% (inactive)
